Assay results taken from PubChem BioAssay AID1347081 (National Center for Advancing Translational Sciences (NCATS), 2019).
Records with an inconclusive call do not appear. Unmarked numbers belong to inactive results. Active and inactive are the calls of the source. Calls follow the shape of the full dose curve.

assay: qHTS for Inhibitors of the Functional Ribonucleoprotein Complex (vRNP) of Lassa (LASV) Arenavirus: Viability assay - alamar blue signal for LASV Confirmatory Screen; conditions: LASV vRNP counter-screen cells; series mostly up to 53.9 µM; activity change, negative = decreased viability: at the top concentration

With `Cc1ncc([N+](=O)[O-])n1CC(C)O` (centres undefined) as the compound, how does the “activity change, negative = decreased viability” value read?
The value was -11.4%.

With `CCC[C@H](N[C@@H](C)C(=O)N1[C@@H]2CCCC[C@H]2C[C@H]1C(=O)O)C(=O)OCC` as the compound, how does the “activity change, negative = decreased viability” value read?
The value was -18.7%.

With `CCOC(=O)OCC/C(SC(=O)OCC)=C(\C)N(C=O)Cc1cnc(C)nc1N` as the compound, how does the “activity change, negative = decreased viability” value read?
Its value is -11.9%.

Which activity change, negative = decreased viability does the source give for `CCCCC[C@H](O)/C=C/C=C/C/C=C\CCCC(=O)O` here?
Its activity change, negative = decreased viability is 20.4% [at 0.666 µM].

For `CCn1c(-c2nonc2N)nc2cnc(Oc3cccc(NC(=O)c4ccc(OCCN5CCOCC5)cc4)c3)cc21`, which Potency is on record?
The Potency was 8.63 µM (active).

Which Potency does the source give for `CC[C@@H](C(=O)O)[C@@H]1O[C@@H]([C@@H](C)[C@H](O)[C@H](C)C(=O)[C@H](CC)[C@H]2O[C@]3(C=C[C@@H](O)[C@]4(CC[C@@](C)([C@H]5CC[C@](O)(CC)[C@H](C)O5)O4)O3)[C@H](C)C[C@@H]2C)[C@@H](C)C[C@@H]1C` here?
Its Potency is 1.57 µM (active).

With `COc1cc2c(cc1OC)CC(=O)N(CCCN(C)C[C@H]1Cc3cc(OC)c(OC)cc31)CC2` as the compound, how does the “activity change, negative = decreased viability” value read?
The value was 3.57%.

For `CC(O)(P(=O)(O)O)P(=O)(O)O`, which “activity change, negative = decreased viability” value is on record?
The value was 10.9%.

With `CC(=O)OCC(=O)[C@@]12N=C(C)O[C@H]1C[C@H]1[C@@H]3CCC4=CC(=O)C=C[C@]4(C)[C@@H]3[C@@H](O)C[C@@]12C` as the compound, how does the “activity change, negative = decreased viability” value read?
Its value is -42.9%.

For `CO/C=C(/C(=O)OC)c1ccccc1Oc1cc(Oc2ccccc2C#N)ncn1`, which Potency is on record?
The Potency was 31.4 µM (active).

Which Potency does the source give for `CC12C(=O)OC(=O)C1(C)C1CCC2O1` (centres undefined) here?
The Potency was 3.85 µM (active).

Which Potency does the source give for `CCCCCC[C@H]1C(=O)O[C@H](C)[C@H](NC(=O)c2cccc(NC=O)c2O)C(=O)O[C@@H](C)[C@@H]1OC(=O)CC(C)C` here?
The Potency was 0.0544 µM (active).

With `C=C(C)C1Cc2c(ccc3c2OC2COc4cc(OC)c(OC)cc4C2C3=O)O1` (centres undefined) as the compound, how does the Potency read?
Its Potency is 0.0968 µM (active).

For `Cn1cc(-c2ccncc2)c(-c2ccc(OCc3ccc4ccccc4n3)cc2)n1`, which Potency is on record?
The Potency was 21.7 µM (active).

With `O=C1c2ccccc2-n2c1nc1ccccc1c2=O` as the compound, how does the Potency read?
The Potency was 3.85 µM (active).

Which Potency does the source give for `Cc1cccc(-c2[nH]c(C(C)(C)C)nc2-c2ccc3c(c2)OCO3)n1` here?
Its Potency is 4.85 µM (active).

For `COC(=O)c1nc(Cl)c(Cl)nc1N`, which Potency is on record?
Its Potency is 1.93 µM (active).

Which Potency does the source give for `CCCCCN=C(N)N/N=C/c1c[nH]c2ccc(OC)cc12` here?
Its Potency is 8.63 µM (active).

Which “activity change, negative = decreased viability” value does the source give for `CCC(c1ccc(O)cc1)C(CC)c1ccc(O)cc1` (centres undefined) here?
Its value is -23.8%.

For `Cc1cnc(NC(=O)C2=C(O)c3ccccc3S(=O)(=O)N2C)s1`, which “activity change, negative = decreased viability” value is on record?
Its value is -18%.

With `CCc1cncnc1N1CCN(Cc2nc3ccc(C(F)(F)F)cc3[nH]2)CC1` as the compound, how does the Potency read?
Its Potency is 12.5 µM (active).

Which Potency does the source give for `Oc1cc(Cl)ccc1Oc1ccc(Cl)cc1Cl` here?
Its Potency is 39.5 µM (active).

With `Cc1cc2c(C(C)C)c(O)c(O)c(C=O)c2c(O)c1-c1c(C)cc2c(C(C)C)c(O)c(O)c(C=O)c2c1O` as the compound, how does the Potency read?
The Potency was 21.7 µM (active).

For `CCC(C)c1nccnc1OC` (centres undefined), which “activity change, negative = decreased viability” value is on record?
Its value is 6.84% [at 110 µM].
